Epigenetic reg = derepresses silenced GFP reporter in murine cells; murine LDR cells, GFP reporter derepression, 30 h; Potency, µM (top dose mostly 53.9 µM), for the others: top-dose GFP activation, most hits filed as activators; actives 0.2% (n = 280,000); note: % of control where 0% means no effect; nearly all actives have a fitted effect of over 60% in size
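Readout is the number of GFP-expressing murine LDR cells, counted by cytometry following washing. Cells were treated with compound for 30 h at 37 C; the stably integrated CMV-GFP locus is normally silent.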
KAT2A inh = blocks human GCN5L2 histone acetyltransferase; Q92830; GCN5L2 HAT assay, ThioGlo1 CoA-SH fluorescence; Potency, µM (doses to about 58.9 µM), without a hit: at the top dose activity change, negative = inhibition, actives largely listed as inhibitors; actives 0.21% (n = 390,000); AID 504327; note: % is set by controls: 0 for no effect and ±100 for the full control effect
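ThioGlo1-coupled HAT assay: 20nM GCN5L2, 70uM acetyl-CoA, 75uM H3(1-25) peptide, pH 7.5. Fluorescence read at 340/540nm at start and after 20 min at room temperature.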
Sfp inh = inhibitors of Bacillus subtilis Sfp phosphopantetheinyl transferase | Biochemical Sfp PPTase activity, qHTS | actives 3.5% (n = 310,000) | Potency, µM, for the others: largest response in the series, negative = inhibition, hits mostly inhibitors | Q9F4F7;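 note: the enzyme is Sfp with the accession as filed and its product quenches rhodamine fluorescence; 0% = enzyme reaction without inhibitor and -100% = no enzyme wells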
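After 15 min at room temperature with compound, 15 nM Sfp received 5 uM rhodamine-CoA plus 12.5 uM BHQ-2-ybbR (50 mM Hepes pH 7.6, 10 mM MgCl2). Rate came from the fluorescence difference over 30 min, ex 525/em 598 nm.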
IMPase Li inh = IMPase inhibition in cells with lithium potentiation. actives 0.35% (n = 210,000). Potency, µM (top dose mostly 59.4 µM), inactives show at the highest dose activity, negative = IMPase inhibition, most hits filed as inhibitors. CHO-M1 cells, IP1 TR-FRET (IP-One), carbachol + lithium;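 note: IP1 builds up when IMPase is blocked and the TR-FRET signal falls; plate controls were basal vehicle for no effect and high inhibitor control for full effect; nearly all actives have a fitted effect of over 50% in size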
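CHO cells stably expressing M1 receptor (2000/well, cultured 16–30 h) treated 30 min at 37C with compound plus low lithium. Cytosolic IP1 by TR-FRET (665/620 ratio and 620 channel) after 10 min lysis; AC50 by Hill fit.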
NPSR antagonist = blocks cAMP signaling of the human neuropeptide S receptor. Q6W5P4. CHO-NPSR cells, cAMP TR-FRET, antagonist mode. Potency, µM (titrated, usually from 38.3 µM), inactives show at the top dose activity change, negative = inhibition, actives largely listed as inhibitors. actives 1% (n = 220,000). AID 1461; note: % is set by controls: 0 for no effect and ±100 for the full control effect; nearly all actives have a fitted effect of over 50% in size
Target sequence (Q6W5P4 whole entry, looked up): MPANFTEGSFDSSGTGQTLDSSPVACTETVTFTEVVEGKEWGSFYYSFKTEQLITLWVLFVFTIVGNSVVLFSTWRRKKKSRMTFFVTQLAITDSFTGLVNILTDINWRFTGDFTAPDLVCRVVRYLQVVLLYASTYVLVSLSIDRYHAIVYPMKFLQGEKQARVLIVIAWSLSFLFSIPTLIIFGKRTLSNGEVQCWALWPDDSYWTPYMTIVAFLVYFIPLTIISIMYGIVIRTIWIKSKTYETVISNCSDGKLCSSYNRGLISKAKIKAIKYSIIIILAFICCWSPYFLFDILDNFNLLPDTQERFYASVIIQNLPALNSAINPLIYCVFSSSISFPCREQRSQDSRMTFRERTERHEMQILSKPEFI
KDM4E inh = blocks human JMJD2E demethylase activity; B2RXH2; AID 2147; actives 1.6% (n = 230,000); Potency, µM (top dose mostly 57.1 µM), without a hit: at the highest dose activity change, negative = inhibition, hits mostly inhibitors; JMJD2E catalytic domain, FDH-coupled NADH fluorescence (FDH is formaldehyde dehydrogenase);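 note: 0% = wells with enzyme and -100% = buffer wells without enzyme; nearly all actives have a fitted effect of over 50% in size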
Target sequence (B2RXH2 1-337 limits assumed): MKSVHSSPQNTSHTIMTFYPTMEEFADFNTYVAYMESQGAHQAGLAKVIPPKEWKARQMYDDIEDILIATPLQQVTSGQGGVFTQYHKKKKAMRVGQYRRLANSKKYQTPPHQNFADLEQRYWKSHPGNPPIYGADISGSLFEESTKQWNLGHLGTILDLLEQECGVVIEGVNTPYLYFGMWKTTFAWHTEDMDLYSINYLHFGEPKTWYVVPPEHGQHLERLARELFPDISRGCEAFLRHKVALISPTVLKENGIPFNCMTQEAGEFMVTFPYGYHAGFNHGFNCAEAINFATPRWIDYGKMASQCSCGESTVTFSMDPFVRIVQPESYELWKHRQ
* = called active by the depositor; ? = inconclusive; · = no result given; ! = a repeat was not active; [ ] = dose if it differs, or a comment. Hits are enriched below; roughly 3.6% of the tested compounds scored in any of these assays. Unless noted, calls come from the whole dose curve; as a rule, active = well fitted curve in the direction sought with a large enough effect; inconclusive = small, poorly fitted or top-dose-only effect, or another doubt; inactive = no such curve, though single readings can be large; an effect the other way counts as inactive or inconclusive. Potency is the fitted concentration of half-maximal effect.

SMILES	Epigenetic reg	KAT2A inh	Sfp inh	IMPase Li inh	NPSR antagonist	KDM4E inh
NC(C(=O)O)c1nn[nH]n1 (stereo unspecified)	·	·	-7%	·	·	·
O=C(NC(=S)N1CCN(c2ccc(O)cc2)CC1)c1ccco1	·	0%	·	·	·	·
Cc1ccc(-c2cc3nc(C)cc(C)n3n2)cc1	1%	-2%	8%	12%	11%	?
O=C(CC1N=C2c3ccccc3N=C(SCc3ccc(F)cc3)N2C1=O)NCc1ccco1 (stereo unspecified)	-2%	-21%	?	10%	-15%[46.1 µM]	?
CCCCCCCCCCCCCCC(C(=O)O)C(O)(CC(=O)OC)C(=O)O (stereo unspecified)	0%	13µM*	?	9%	·	-7%
CCc1ccc(NC(=O)CN(c2ccc(C)cc2)S(=O)(=O)c2cccs2)cc1	1%	1%	·	·	·	·
CC(=O)Nc1cccc(NC(=O)c2cc(-c3cccnc3)nc3ccc(Br)cc23)c1	1%	1%	-18%	11µM*	-14%[46.1 µM]	-11%
Cc1ccc(C2=NOC(=O)/C2=C\c2ccc(C)o2)cc1	1%	?	40µM*	·	?	-19%
FC(F)(F)c1ccc(-c2noc(-c3ccccc3)c2I)cc1	1%	-10%	-3%	15%	·	·
O=C(CSc1nnc2n(C3CCCC3)c(=O)c3ccccc3n12)N1CCCCCC1	-1%	-22%	10%	30%[38.3 µM]	-17%[46.1 µM]	6%
COc1ccc(-c2cn3c(C)c(C(=O)Nc4cc(NC(C)=O)ccc4OC)sc3n2)cc1	3%	-20%	79µM*	4.5µM*	?	-2%
COc1ccc(C2NN=C(c3c[nH]c4ccccc34)C2O)cc1 (stereo unspecified)	·	-2%	56µM*	·	·	·
Cc1ccc(OCCCCn2cnc3ccccc32)cc1	-5%	-19%	40µM*	9%	-39%	-6%
CC1(C)Cc2sc3c(=O)[nH]c(=S)[nH]c3c2CO1	-2%	-27%	28µM*	·	9%	2%
Cc1nc(NC(=O)c2ccccc2)sc1-c1csc(NCc2ccccc2)n1	-1%	0%	6%	36%[38.3 µM]	?	-21%
CCOC(=O)c1ccc2c(c1)nc(SCC(=O)c1ccco1)n2CC	-6%	-1%	50µM*	5%[38.3 µM]	-32%[46.1 µM]	0%
Oc1ccc(Nc2nc(-c3cccnc3)cs2)cc1	·	-5%	-16%	·	·	·
COc1ccc(Cc2ccccc2C(=O)O)c2ccccc12	·	·	·	9%	·	·
COc1ccc(NC(=O)CSc2ccc(-c3ccco3)nn2)cc1OC	·	-32%	45µM*	·	·	·
Nc1c(N=Nc2ccc(-c3ccc(N=Nc4cc(S(=O)(=O)O)c5ccccc5c4N)cc3)cc2)cc(S(=O)(=O)O)c2ccccc12	-1%	2.2µM*	45µM*	10%	·	·
COc1cc(/C=C2/SC(=S)N(CC(=O)Nc3cccnc3)C2=O)cc(OC)c1OC	-1%	-10%	-23%	23%	3%	5%
O=C(O)CN1C(=O)/C(=C\C(Br)=C\c2ccccc2)SC1=S	·	-17%	56µM*	·	·	·
CNC(=O)N(O)C1N(/N=C/c2ccccc2F)C(=S)SC1(C)C (stereo unspecified)	·	1%	2%	·	·	·
COc1ccc(/C(O)=C2/C(=O)C(=O)N(CCCN(C)C)C2c2ccc(C)o2)cc1Cl (stereo unspecified)	-1%	-2%	89µM*	-11%[38.3 µM]	0%[46.1 µM]	-17%
Cc1c(N(C)S(=O)(=O)c2cccc(C(=O)NCC3CCCO3)c2)c(=O)n(-c2ccccc2)n1C (stereo unspecified)	·	-5%	·	·	·	·
SMILES	Epigenetic reg	KAT2A inh	Sfp inh	IMPase Li inh	NPSR antagonist	KDM4E inh
CCCC/C=C/[C@H](c1ccccc1)[C@H](CO)Cc1cnc2ccccc2c1	·	·	1%	·	·	·
O=C(O)C1OC(Oc2c(-c3ccc(O)c(O)c3)oc3cc(O)cc(O)c3c2=O)C(O)C(O)C1O (stereo unspecified)	0%	-8%	-10%	23%	-15%	4.5µM*
O=C(Nc1ccccn1)C12CC3CC(C1)CC(C(=O)Nc1ccccn1)(C3)C2	0%	-4%	20%	19%[38.3 µM]	13%[46.1 µM]	5%
CC(C)COP(=O)(c1ccc(N(C)C)cc1)C(O)c1ccncc1 (stereo unspecified)	-2%	-5%	-2%	7%[38.3 µM]	2%[46.1 µM]	20µM*
CCCCCCCCCCCCCCCC[N+](C)(C)Cc1ccccc1	·	-17%	45µM*	·	·	·
CCN1CCN(Cc2ccc(NC(=O)c3cc(NC(=O)c4cc5cccc(OC)c5o4)cc(OC)c3)cc2C(F)(F)F)CC1	-5%	-13%	45µM*	·	-48%	?
COc1c(CO)cc(CO)cc(CO)c1=O	-1%	·	-9%	-11%	·	-12%
C[N+](C)(C)CCCCCC[N+](C)(C)C	-1%	-1%	19%	6%	?	6%
N[C@H](C(=O)O)[C@H](O)C(=O)O	0%	?	89µM*!	-2%	-8%[46.1 µM]	13µM*!
COc1ccc(N=C2S/C(=C\c3ccc(C)o3)C(=O)N2CC(C)C)cc1	11%	-14%	28µM*	-1%[38.3 µM]	?	-16%
CC(C)NC(=O)Cn1ncn2c(cc3cc(F)ccc32)c1=O	1%	2%	·	·	·	·
O=C1N=C(N2CCOCC2)SC1=C1CCCCC1	0%	-10%	-2%	23%[38.3 µM]	-5%[46.1 µM]	12%
O=C(O)c1cc(O)c2c(c1)[C@@H]([C@H]1c3cc(C(=O)O)cc(O)c3C(=O)c3c(O[C@@H]4O[C@H](CO)[C@@H](O)[C@H](O)[C@H]4O)cccc31)c1cccc(OC3O[C@H](CO)[C@@H](O)[C@H](O)[C@H]3O)c1C2=O (stereo partly specified)	·	0.5µM*	·	·	·	·
C=CC[C@@H]1C=C[C@H](O/N=C2\c3cc(OC)ccc3O[C@H](c3cccc(OC)c3)[C@H]2O)[C@H](CO)O1	0%[10.1 µM]	·	-4%	·	·	·
